For some assays here: Entries with a potency or affinity are not part of this list.
Tests used:
Parameters in all cases: scale not given: direction of the effect not stated beside the values
[1] = molecular target: Protein translocase subunit SecA (Escherichia coli (strain K12)) (UniProt P10408); assay: Assay to Identify E. coli SecA ATPase Inhibitors; assay type: functional; conditions: 30 µM
[2] = molecular target: T1, Ubiquitin-activating enzyme e1, putative (Leishmania donovani (strain BPK282A1)) (UniProt E9BSI1); assay: Leishmania donovani Ubiquitin Activating Enzyme (LdE1); assay type: functional; conditions: 30 µM
T1 sequence (whole entry): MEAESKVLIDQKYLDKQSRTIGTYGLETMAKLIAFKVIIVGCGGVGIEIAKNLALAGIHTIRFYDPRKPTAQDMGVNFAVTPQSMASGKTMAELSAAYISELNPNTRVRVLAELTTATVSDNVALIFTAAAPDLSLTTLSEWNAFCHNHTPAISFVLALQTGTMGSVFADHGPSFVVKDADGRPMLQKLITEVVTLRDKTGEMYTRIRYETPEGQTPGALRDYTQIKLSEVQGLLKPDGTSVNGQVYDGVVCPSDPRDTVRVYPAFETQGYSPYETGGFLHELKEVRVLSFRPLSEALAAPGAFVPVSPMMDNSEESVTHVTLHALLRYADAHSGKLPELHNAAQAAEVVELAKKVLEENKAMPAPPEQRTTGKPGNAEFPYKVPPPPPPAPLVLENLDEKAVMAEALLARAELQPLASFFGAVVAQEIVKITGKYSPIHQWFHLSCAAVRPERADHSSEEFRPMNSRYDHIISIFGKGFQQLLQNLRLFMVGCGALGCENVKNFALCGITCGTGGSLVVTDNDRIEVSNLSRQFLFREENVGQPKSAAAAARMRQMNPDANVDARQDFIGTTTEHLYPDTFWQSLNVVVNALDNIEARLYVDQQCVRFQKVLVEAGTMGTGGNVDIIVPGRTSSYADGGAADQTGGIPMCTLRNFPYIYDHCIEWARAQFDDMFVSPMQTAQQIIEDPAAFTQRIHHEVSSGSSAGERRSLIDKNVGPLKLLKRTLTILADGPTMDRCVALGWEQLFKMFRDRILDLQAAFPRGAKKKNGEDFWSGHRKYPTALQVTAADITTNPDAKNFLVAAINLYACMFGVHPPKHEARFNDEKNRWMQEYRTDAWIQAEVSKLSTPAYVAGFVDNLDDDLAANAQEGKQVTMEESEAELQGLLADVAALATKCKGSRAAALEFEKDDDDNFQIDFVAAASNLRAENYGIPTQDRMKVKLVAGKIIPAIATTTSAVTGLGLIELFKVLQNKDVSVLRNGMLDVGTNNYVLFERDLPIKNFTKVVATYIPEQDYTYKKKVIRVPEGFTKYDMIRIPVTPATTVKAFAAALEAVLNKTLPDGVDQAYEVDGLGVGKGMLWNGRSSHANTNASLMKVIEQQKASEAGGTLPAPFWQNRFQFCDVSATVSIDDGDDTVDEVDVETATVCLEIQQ

[3] = molecular target: AMP-activated protein kinase, AMPK (Homo sapiens) (UniProt P54646+O43741+P54619+Q9UGJ0+Q9Y478+Q13131+Q9UGI9); assay: AMP-dependent Kinase enzyme assay. An in vitro enzyme assay that detects ADP turnover that is directly proportional to AMPK activity. This uses naive AMPK that is activated during the assay with MK-8722; assay type: functional; conditions: 30 µM
[4] = molecular target: Sialic acid-binding Ig-like lectin 9 (Homo sapiens) (UniProt Q9Y336); assay: Hs-Siglec9 ALPHAscreen SOP 20170721; conditions: 10 µM
[5] = tested on: Trypanosoma cruzi; assay: Trypanosoma cruzi phosphomannomutase and mannose-1-phosphate guanylyltransferase assay; assay type: functional; conditions: 10 µM
[6] = molecular target: T2, Arginase-2, mitochondrial (Homo sapiens) (UniProt P78540); assay: in vitro enzyme assay to detect the production of urea directly proportional to the activity of Arginase II; assay type: functional; conditions: 33.3 µM; also: in the data most compounds retested in dose-response had high values
T2 sequence (whole entry): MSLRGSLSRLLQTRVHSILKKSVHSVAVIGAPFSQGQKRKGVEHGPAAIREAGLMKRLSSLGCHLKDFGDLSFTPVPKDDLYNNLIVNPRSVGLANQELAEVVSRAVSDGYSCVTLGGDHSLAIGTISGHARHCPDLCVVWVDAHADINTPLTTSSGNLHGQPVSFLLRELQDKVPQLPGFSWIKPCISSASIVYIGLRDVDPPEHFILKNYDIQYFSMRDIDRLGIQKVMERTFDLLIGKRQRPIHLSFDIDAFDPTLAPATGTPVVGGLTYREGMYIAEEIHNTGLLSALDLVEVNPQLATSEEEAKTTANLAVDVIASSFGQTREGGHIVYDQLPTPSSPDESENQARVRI

[7] = molecular target: T3, Proteasome subunit beta (Trypanosoma cruzi) (UniProt O96673); assay: Trypanosoma cruzi proteasome chymotrypsin-like activity (TcProtChymo) assay.; also: in the data most compounds retested in dose-response had high values; assay type: functional; conditions: 9.37 µM
T3 sequence (whole entry): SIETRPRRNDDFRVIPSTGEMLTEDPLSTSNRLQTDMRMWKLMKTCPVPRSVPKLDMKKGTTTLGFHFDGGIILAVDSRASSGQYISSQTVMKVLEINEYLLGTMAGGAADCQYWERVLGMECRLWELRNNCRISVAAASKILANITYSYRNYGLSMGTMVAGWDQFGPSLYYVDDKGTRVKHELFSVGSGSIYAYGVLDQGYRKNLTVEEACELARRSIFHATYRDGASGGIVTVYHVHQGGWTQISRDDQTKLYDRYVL

[8] = organism: Homo sapiens; assay: To identify inhibition of the IFN signalling (Jak-Stat) pathway via expression of an eGFP reporter gene under the control of an IFN-stimulated response element (ISRE) containing MxA promoter.; assay type: functional; conditions: 30 µM
[9] = molecular target: T4, Tyrosyl-tRNA synthetase, putative (Trypanosoma cruzi (strain CL Brener)) (UniProt Q4DSP6); assay: Trypanosoma cruzi tyrosyl tRNA synthetase (TcYRS) _High Tyrosine SOP; assay type: functional; conditions: 30 µM; also: in the data most compounds retested in dose-response had high values
T4 sequence (whole entry): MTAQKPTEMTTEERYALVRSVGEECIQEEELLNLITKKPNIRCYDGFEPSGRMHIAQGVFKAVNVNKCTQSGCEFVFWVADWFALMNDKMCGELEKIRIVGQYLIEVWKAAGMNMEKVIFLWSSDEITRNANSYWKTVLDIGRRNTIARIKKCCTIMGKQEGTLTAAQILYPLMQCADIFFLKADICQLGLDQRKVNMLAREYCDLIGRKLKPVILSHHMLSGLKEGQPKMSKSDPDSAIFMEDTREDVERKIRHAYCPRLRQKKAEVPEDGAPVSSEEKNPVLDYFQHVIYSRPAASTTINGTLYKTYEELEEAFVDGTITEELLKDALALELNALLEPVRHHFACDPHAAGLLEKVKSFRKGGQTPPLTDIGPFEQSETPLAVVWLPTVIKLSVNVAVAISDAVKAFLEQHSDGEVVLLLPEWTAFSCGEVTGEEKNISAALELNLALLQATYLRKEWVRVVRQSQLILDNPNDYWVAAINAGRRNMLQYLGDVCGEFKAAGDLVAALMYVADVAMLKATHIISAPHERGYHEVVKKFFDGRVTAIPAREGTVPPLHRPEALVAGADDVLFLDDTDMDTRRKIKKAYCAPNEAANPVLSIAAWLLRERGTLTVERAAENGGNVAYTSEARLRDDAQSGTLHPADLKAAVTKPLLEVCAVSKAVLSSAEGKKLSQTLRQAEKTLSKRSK

[10] = molecular target: T4, Tyrosyl-tRNA synthetase, putative (Trypanosoma cruzi (strain CL Brener)); assay: Trypanosoma cruzi tyrosyl tRNA synthetase (TcYRS) SOP; assay type: functional; conditions: 30 µM
[11] = molecular target: Chromo domain-containing protein 1 (Saccharomyces cerevisiae (strain ATCC 204508 / S288c) (Baker's yeast)) (UniProt P32657); assay: ScCHD-1 Enzyme Inhibition Assay; assay type: functional; conditions: 30 µM; also: in the data most compounds retested in dose-response had high values
Sequence of Chromo domain-containing protein 1 (Saccharomyces cerevisiae (strain ATCC 204508 / S288c) (Baker's yeast)) (P32657 whole entry, the tested form may be a part): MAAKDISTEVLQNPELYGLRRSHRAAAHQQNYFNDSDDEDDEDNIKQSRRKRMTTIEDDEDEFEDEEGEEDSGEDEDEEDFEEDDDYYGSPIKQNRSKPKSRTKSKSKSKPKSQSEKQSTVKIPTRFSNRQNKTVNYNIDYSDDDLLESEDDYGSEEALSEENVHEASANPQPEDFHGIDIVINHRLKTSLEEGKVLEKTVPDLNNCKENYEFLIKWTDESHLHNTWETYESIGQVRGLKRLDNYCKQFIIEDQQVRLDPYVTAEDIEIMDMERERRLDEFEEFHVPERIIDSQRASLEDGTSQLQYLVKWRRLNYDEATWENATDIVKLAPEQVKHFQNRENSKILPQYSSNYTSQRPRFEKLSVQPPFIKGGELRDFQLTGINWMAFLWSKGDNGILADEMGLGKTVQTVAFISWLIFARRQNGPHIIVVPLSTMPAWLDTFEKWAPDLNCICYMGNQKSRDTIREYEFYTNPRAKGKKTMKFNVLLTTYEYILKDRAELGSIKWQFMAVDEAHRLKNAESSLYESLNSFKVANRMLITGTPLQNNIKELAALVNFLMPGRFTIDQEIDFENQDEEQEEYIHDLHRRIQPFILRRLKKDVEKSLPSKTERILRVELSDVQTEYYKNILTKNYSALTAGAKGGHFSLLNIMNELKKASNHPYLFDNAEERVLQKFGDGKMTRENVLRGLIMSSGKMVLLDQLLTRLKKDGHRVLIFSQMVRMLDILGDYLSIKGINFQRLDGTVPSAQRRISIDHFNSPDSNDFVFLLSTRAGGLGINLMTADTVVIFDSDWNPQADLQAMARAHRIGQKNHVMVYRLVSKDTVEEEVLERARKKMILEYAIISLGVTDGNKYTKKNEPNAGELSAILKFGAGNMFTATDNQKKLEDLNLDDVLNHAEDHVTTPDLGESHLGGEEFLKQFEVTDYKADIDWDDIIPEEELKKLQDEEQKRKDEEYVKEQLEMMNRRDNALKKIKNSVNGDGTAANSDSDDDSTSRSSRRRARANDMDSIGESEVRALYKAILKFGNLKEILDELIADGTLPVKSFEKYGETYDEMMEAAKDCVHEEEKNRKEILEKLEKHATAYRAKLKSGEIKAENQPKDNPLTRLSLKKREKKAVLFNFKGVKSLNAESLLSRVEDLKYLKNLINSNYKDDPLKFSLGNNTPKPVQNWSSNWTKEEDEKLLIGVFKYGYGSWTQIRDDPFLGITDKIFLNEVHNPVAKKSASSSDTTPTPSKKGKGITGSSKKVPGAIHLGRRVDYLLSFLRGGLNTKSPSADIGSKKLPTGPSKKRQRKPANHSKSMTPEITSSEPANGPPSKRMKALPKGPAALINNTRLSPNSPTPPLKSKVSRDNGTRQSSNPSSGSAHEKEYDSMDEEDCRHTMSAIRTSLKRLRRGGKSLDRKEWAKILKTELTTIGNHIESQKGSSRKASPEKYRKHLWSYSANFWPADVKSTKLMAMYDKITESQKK

Sequence of Protein translocase subunit SecA (Escherichia coli (strain K12)) (P10408 whole entry): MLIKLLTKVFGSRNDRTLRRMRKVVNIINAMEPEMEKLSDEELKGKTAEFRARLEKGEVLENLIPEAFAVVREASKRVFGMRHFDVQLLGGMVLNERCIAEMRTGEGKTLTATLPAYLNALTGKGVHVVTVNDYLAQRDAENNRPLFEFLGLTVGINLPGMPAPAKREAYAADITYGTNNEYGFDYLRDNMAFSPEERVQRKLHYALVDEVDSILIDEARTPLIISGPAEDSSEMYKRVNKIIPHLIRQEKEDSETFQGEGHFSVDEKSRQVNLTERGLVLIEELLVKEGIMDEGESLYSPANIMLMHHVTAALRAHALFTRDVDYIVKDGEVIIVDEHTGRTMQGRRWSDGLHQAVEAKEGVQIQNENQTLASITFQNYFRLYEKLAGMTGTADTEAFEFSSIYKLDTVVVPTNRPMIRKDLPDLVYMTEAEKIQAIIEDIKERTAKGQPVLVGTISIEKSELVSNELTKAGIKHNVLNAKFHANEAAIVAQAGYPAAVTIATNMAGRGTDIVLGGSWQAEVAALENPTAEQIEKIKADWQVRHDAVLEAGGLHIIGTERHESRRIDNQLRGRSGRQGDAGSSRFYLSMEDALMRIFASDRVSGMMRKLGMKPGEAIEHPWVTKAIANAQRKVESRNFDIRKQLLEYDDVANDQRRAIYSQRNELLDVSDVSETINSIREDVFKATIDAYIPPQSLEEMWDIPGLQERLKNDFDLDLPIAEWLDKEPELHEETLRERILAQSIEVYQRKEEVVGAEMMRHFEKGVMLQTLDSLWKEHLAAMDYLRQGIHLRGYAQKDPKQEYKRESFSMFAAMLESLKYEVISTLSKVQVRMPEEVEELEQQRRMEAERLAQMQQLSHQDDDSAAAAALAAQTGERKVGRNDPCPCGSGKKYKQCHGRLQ
Sequence of Sialic acid-binding Ig-like lectin 9 (Homo sapiens) (Q9Y336 whole entry): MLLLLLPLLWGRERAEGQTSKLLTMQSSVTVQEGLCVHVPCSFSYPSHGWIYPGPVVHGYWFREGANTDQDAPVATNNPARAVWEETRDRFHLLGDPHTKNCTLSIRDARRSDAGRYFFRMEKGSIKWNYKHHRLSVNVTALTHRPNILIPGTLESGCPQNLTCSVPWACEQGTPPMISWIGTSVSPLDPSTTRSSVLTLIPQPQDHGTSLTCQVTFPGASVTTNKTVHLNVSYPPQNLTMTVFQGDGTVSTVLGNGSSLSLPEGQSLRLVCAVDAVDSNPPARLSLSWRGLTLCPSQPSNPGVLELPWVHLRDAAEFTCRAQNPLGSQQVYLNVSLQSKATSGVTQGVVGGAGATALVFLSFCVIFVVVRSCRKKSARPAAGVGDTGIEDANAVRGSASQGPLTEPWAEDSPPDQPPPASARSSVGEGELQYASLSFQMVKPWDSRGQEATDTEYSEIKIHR

| Structure (SMILES) | Percent Effect [1] [%] | Percent Effect [2] [%] | Percent Effect [3] [%] | Percent Effect [4] [%] | Percent Effect [5] [%] | Percent Effect [6] [%] | Percent Effect [7] [%] | Percent Effect [8] [%] | Percent Effect [9] [%] | Percent Effect [10] [%] | Percent Effect [11] [%] |
| --- | --- | --- | --- | --- | --- | --- | --- | --- | --- | --- | --- |
| CCN(C1CCS(=O)(=O)C1)S(=O)(=O)c1cccc2cc(C)cnc12 (stereo unspecified) | -4.6 | 21.1 | 5.96 | -4.93 | -4.01 | 3.96 | 4.99 | 14.3 | 6.4 | 18.5 | -6.57 |
| Cc1cnn(CCNCc2nc(-c3ccccc3Cl)no2)c1 | -4.16 | 10.5 | 0.118 | -5.56 | 9.77 | -4.98 | 16.5 | 12.2 | 5.39 | 17.1 | -13.7 |
| N#Cc1ccc(C(=O)N2CC[C@H]3[C@@H]2CCC(=O)N3c2ccccc2)cc1 | 1.09 | 0 | 6.69 | -7.59 | -7.68 | 4.89 | 6.08 | 0.115 | 4.25 | 11.5 | -4.7 |
| O=C(NCc1cccnc1)C1=NN(c2ccccc2)C(=O)CN1 | -0.966 | 18.9 | 8.77 | 14.9 | 0.293 | 26.1 | 15 | -2.67 | 6.45 | 18.5 | -8.57 |
| CCN(CC)C(=O)c1cc(C2CCCN2C)ccn1 (stereo unspecified) | -5.39 | 23 | -2.48 | -2.94 | 0.988 | -2.55 | 15.4 | -5.61 | 5.38 | 11.7 | -12.8 |
| CC(=O)N1CCCC1c1cccc(Cc2ccccc2F)n1 (stereo unspecified) | -3.38 | -9.46 | 3.81 | -1.05 | -2.77 | -1.62 | -1.25 | 26.6 | -4.3 | -9.09 | 3.67 |
| Cc1nc2ccccc2c(=O)n1CCC(=O)N1CCNC(=O)C1 | -4.53 | 10.5 | 6.29 | 11.3 | 0.94 | 0 | 3.51 | 2.72 | 4.41 | 9.76 | -6.93 |
| CC(C)C(Sc1nnc(C2CC2)n1C1CC1)C(=O)NCc1cccnc1 (stereo unspecified) | 1.83 | -2.6 | -2.77 | 5.12 | 5.24 | -1.42 | 3.21 | -24.2 | 5.83 | 12.2 | -8.74 |
| CCS(=O)(=O)c1ccccc1C(=O)NCc1ccnc(N(C)C)c1 | -2.2 | 28.6 | -10.1 | 2.33 | 2.62 | 4.27 | 14 | 4.01 | 9.71 | 24.4 | -10.5 |
| c1ccc(CCN2CCN(c3ccc4nncn4n3)CC2)nc1 | -3.09 | 5.2 | 9.47 | 7.22 | -4.49 | 3.56 | 3.72 | 21.7 | 2.91 | 7.32 | -0.331 |
| Cc1ccc(C(CNCC2CC2)N2CCOCC2)s1 (stereo unspecified) | 4.94 | 8.11 | -0.221 | 3.49 | -6.05 | 1.67 | 11.9 | 26.7 | 9.9 | 8.54 | -6.06 |
| CN(C)C(=O)CNC(=O)c1ccc(Cl)cc1F | -6.12 | 21.1 | -0.479 | -6.12 | 3.99 | -65.1 | 13.7 | 15.7 | 6.38 | -28.6 | -15.3 |
| O=C(c1ccc2c(c1)CCC2)N1C[C@@H](CN2CCOCC2)[C@@H](CO)C1 | -4.64 | 2.67 | 1.02 | 21.3 | -6.52 | 0 | 1.22 | 0.733 | 3.83 | 3.7 | -3.15 |
| CCOC(=O)CCC(=O)NC(C)c1ccc(NC(=O)CC)cc1 (stereo unspecified) | -1.67 | 7.89 | 2.06 | -5.73 | -1.66 | 1.18 | 9.88 | 6.92 | 6.38 | 13 | -3.37 |
| COc1cc(C(=O)Nc2nc(C)no2)ccc1C | -6.11 | 25.3 | -1.3 | -0.471 | 3.12 | -4.56 | 4.83 | 33.2 | 7.39 | 26.6 | -8.84 |
| CS(=O)(=O)NCCCN1CCCC1c1ccccc1 (stereo unspecified) | -4.36 | 5.06 | -1.23 | 6.79 | 1.42 | 3.04 | 3.03 | -31.1 | 7.39 | 13.9 | -5.84 |
